This is one part of a sample in which hits are shown more often than they occur.
ID4 binder: binders of human ID4 protein, primary screen, biochemical, small molecule microarray, single point. AID 624137, 2012. Flag-ID4 binding, fluorescence F/B. calls only. 31,000 tested, 1.2% active; call rule not given here;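 further: a binder raises fluorescence above local background on the spot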
Target sequence (P47928 whole entry, looked up): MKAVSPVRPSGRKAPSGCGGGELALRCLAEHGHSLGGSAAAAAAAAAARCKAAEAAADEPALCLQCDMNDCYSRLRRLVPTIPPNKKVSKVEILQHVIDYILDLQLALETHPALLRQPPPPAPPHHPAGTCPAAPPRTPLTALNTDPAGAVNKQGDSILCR
Numbers without * were called inactive; i = inactive; + = active, no number.

SMILES	ID4 binder
COc1ccc(OC)c(NC(=O)c2ccc(Cl)c(S(=O)(=O)Nc3ccc(C)cc3)c2)c1	i
C[C@H](CO)N1C[C@H](C)[C@@H](CN(C)CC2CCCC2)OCc2cn(nn2)CCCC1=O	i
Cn1c(SCC(=O)Nc2ccc(Br)cc2Cl)nnc1-c1ccncc1	i
Cc1ccc(-c2cnc(-c3ccc(Br)cc3)o2)cc1	i
N#CCSc1nnc(-c2ncc(C(F)(F)F)cc2Cl)n1-c1ccc(Cl)cc1	i
O=C(Cn1cc(C(=O)c2ccccc2F)c2ccccc21)NCC1CCCO1 (stereo not given)	i
O=C1c2ccccc2S(=O)(=O)N1CC(O)Cn1ccc2ccccc21 (stereo not given)	+
COc1cccc(NC(=O)N(C)C[C@@H]2Oc3ncc(C#Cc4ccncc4)cc3C(=O)N([C@@H](C)CO)C[C@H]2C)c1	i
C[C@@H]1CN([C@H](C)CO)C(=O)c2cc(NC(=O)Cc3cn(C)c4ccccc34)ccc2O[C@H]1CN(C)C(=O)Nc1ccccc1	i
COc1ccc(NC(=O)N(C)C[C@H]2Oc3cc(-c4ccc(C)cc4)ccc3S(=O)(=O)N([C@@H](C)CO)C[C@H]2C)cc1	i
O=C(CSc1nnc(-c2cccnc2)n1-c1ccccc1)N1CCc2ccccc21	i
C[C@@H]1CN([C@@H](C)CO)C(=O)c2cc(-c3ccncc3)cnc2O[C@H]1CN(C)C	+
COc1ccc(Cl)cc1NC(=O)CN(c1ccc(Br)c(C)c1)S(C)(=O)=O	i
O=C(CSc1nnc(-c2cccnc2)n1C1CCCCC1)Nc1ccc(Cl)cc1	i
CS(=O)(=O)N(CC(=O)Nc1cccc(Cl)c1Cl)c1cccc(F)c1	i
CNC[C@@H]1OCCCC[C@@H](C)Oc2ccc(NS(=O)(=O)c3cn(C)cn3)cc2C(=O)N([C@@H](C)CO)C[C@@H]1C	i
CCC1=C/C(=C\N(C)c2ccccc2)C(=O)S1	i
CNC[C@@H]1Oc2ccc(NC(=O)c3ccncc3)cc2CC(=O)N([C@@H](C)CO)C[C@H]1C	+
COC(=O)c1cc(OC)c(OC)cc1NC(=O)CN1CCCCC1	i
CCOC(=O)c1c(NC(=O)C(C)n2nc(C)c([N+](=O)[O-])c2C)sc(C)c1C (stereo not given)	i
Nc1c(Cl)cc(NC(=O)CCCC(=O)O)cc1Cl	i
COc1cc2c(cc1OC)CN(C(=O)CSc1n[nH]c(N)n1)CC2	+
C[C@@H]1CN([C@@H](C)CO)C(=O)c2cc(C#Cc3cccnc3)cnc2O[C@@H]1CN(C)Cc1ccncc1	+
C[C@H](CO)N1C[C@H](C)[C@@H](CN(C)C(=O)Nc2ccccc2)Oc2ccc(NC(=O)Cn3cnnn3)cc2CC1=O	+
C[C@H]1CCCCO[C@@H](CN(C)C)[C@@H](C)CN([C@@H](C)CO)C(=O)c2cc(NC(=O)Nc3ccc4c(c3)OCO4)ccc2O1	i
SMILES	ID4 binder
Cc1cc(C)cc(NC(=O)CN(c2ccc(Cl)cc2Cl)S(C)(=O)=O)c1	i
CCOc1ccc2nc(SCC(=O)Nc3cccc(C)c3C)sc2c1	i
Cc1cccc(OCC(=O)Nc2ccccc2C(=O)NC(C)(C)C)c1	i
COCCNC(=S)N1CCN(Cc2ccco2)CC1	+
CC(=O)NCCCC[C@@H]1NC(=O)[C@H]2C[C@@H](C(=O)NCCCCCCNC(=O)CS)[C@@H](c3ccc(O)cc3)N2C1=O	i
CNC[C@@H]1Oc2ccc(NC(=O)Nc3cccc4ccccc34)cc2CC(=O)N([C@@H](C)CO)C[C@H]1C	+
CCc1ccc2nc(N3C(=O)C(=O)C(C(=O)c4ccco4)C3c3cc(OC)ccc3OC)sc2c1 (stereo not given)	i
Cc1cc(Cl)ccc1OC(C)C(=O)Nc1cc(C(=O)O)cc(C(=O)O)c1 (stereo not given)	i
COc1cc(NC(=O)COc2ccc(Cl)cc2C)c(C(=O)O)cc1OC	i
COC(=O)c1cc(OC)c(OC)cc1NC(=S)N1CCC(C(N)=O)(N2CCCCC2)CC1	+
O=C(N[C@@H](Cc1ccccc1)Cn1cc(CN2C(=O)COC[C@H]2c2ccccc2)nn1)c1ccccc1	i
CC(=O)COc1cc(OCC(C)=O)c2c(C)cc(=O)oc2c1	i
CN(C)CCCCCCNC(=O)[C@@H]1C[C@@H]2C(=O)NCC(=O)N2[C@@H]1c1cccc(OCCO)c1	i
O=C(CSc1ncn(-c2ccccc2)n1)Nc1ccccc1Br	i
NS(=O)(=O)c1ccc(NC(=O)CN2CCN(Cc3ccccc3)CC2)cc1	+
CNC[C@@H]1OCCCC[C@@H](C)Oc2ccc(NS(=O)(=O)c3cccs3)cc2C(=O)N([C@H](C)CO)C[C@@H]1C	i
CC(=O)Nc1ccc(OCC(O)CNC2CCCC2)cc1 (stereo not given)	i
CCn1c(SCC(=O)Nc2c(C)cc(C)cc2C)nnc1-c1ccccc1C	i
COc1cc(S(=O)(=O)n2cnc3ccccc32)c(OC)cc1Cl	i
C[C@@H]1CN([C@H](C)CO)C(=O)c2cc(C#Cc3cccnc3)cnc2O[C@H]1CN(C)Cc1cccnc1	i
COc1ccc(C)cc1NC(=O)CNS(=O)(=O)c1c(C)cc(C)cc1C	i
COc1ccc(OC)c(S(=O)(=O)Nc2ccc(C(N)=O)cc2)c1	i
Cc1cc(Cl)ccc1OC(C)C(=O)Nc1cccc(NC(=O)c2ccco2)c1 (stereo not given)	i
C[C@H](CO)N1C[C@H](C)[C@H](CN(C)CC2CCCCC2)OCc2cn(nn2)CCCC1=O	i
Cc1noc(C)c1NC(=O)N(C)C[C@H]1Oc2ccc(NC(=O)NC(C)C)cc2CC(=O)N([C@@H](C)CO)C[C@@H]1C	i
SMILES	ID4 binder
COC(=O)c1ccccc1NC(=O)CSc1n[nH]c(-c2ccccc2Cl)n1	i
CCOc1cc(C2N=C(Nc3nc4ccccc4o3)NC3=C2C(=O)CC(C)(C)C3)ccc1O (stereo not given)	i
COc1ccc(N(C(C)C(=O)N2CCOCC2)S(C)(=O)=O)cc1 (stereo not given)	i
COc1cccc(NC(=O)CSc2nnc(-c3ccccc3O)n2-c2ccccc2)c1	i
C[C@H]1CCCCO[C@@H](CN(C)Cc2ccc(C(=O)O)cc2)[C@@H](C)CN([C@@H](C)CO)C(=O)c2cc(NS(=O)(=O)c3ccccc3)ccc2O1	+
Cc1ccc(S(=O)(=O)NC(=O)COc2cccc3ccccc23)c(C)c1	i
CC(C)C[C@@H]1NC(=O)[C@H]2C[C@@H](C(=O)NCc3ccc(F)cc3)[C@@H](c3cccc(OCCO)c3)N2C1=O	i
CC(=O)N(C)C[C@@H]1Oc2cc(-c3cccc(F)c3)ccc2S(=O)(=O)N([C@@H](C)CO)C[C@@H]1C	i
Cc1ccc(OCCSc2n[nH]c3nc4ccccc4n23)cc1	i
NC(=O)c1c(NC(=O)Cn2c(=O)oc3ccccc32)sc2c1CCCC2	i
CCN(CC(=O)Nc1ccc(Br)cc1F)S(=O)(=O)c1ccc(Cl)cc1	i
C[C@@H]1CCCCO[C@H](CN(C)C)[C@@H](C)CN([C@@H](C)CO)C(=O)c2cc(NC(=O)Nc3ccc4c(c3)OCO4)ccc2O1	i
O=S(=O)(NCc1ccco1)c1ccc(Oc2ccccc2)cc1	i
Cc1cc(C)nc(NC(=O)NC(=O)COc2ccc(Cl)cc2Cl)n1	i
CCn1c(SCC(=O)Nc2c(C)cccc2C)nnc1-c1cnccn1	+
COc1cc(OC)c(C2=NOC(C(=O)Nc3c(C)nn(Cc4ccc(F)cc4)c3C)C2)cc1Cl (stereo not given)	i
O=C(CCSc1nc2ccccc2o1)Nc1ccc(F)cc1	i

High-throughput results (PubChem BioAssay)
